Laboratory results taken from PubChem BioAssay (NCATS).
Results filed as inconclusive are left out. Active and inactive are the calls of the source. Calls follow the shape of the dose curve; as a rule, active = well fitted cell-killing curve with a large enough effect; inconclusive = small, poorly fitted or top-dose-only effect; inactive = flat fitted curve, though single readings scatter.

assay: Cell Viability - LYMP2-008 (AID 980); details: LYMP2-008 lymphoblastoid cell viability, qHTS; series mostly up to 92.2 µM; also: nearly all actives have a fitted effect of over 60% in size
From the text: NIH Chemical Genomics Center [NCGC]
NIH Molecular Libraries Screening Centers Network [MLSCN]
National Institutes of Environmental Health Sciences [NIEHS]
National Toxicology Program [NTP]
We have developed a 1536-well cell-based assay for quantitative high throughput screening (qHTS) against a number of cell lines to determine in vitro cytotoxicity of small molecules. This particular assay uses a human lymphoblastoid cell line (LYMP2-008) purchased from Coriell Institute for Medical Research.
NCGC Assay Protocol Summary:
The CellTiter-Glo luminescent cell viability assay (Promega) is a homogeneous method to measure the number of viable cells in culture. The end point readout of this assay is based on quantitation of intracellular ATP, an indicator of metabolic activity, using the luciferase reaction. Luciferase catalyzes the oxidation of beetle Luciferin to oxyluciferin and light in the presence of ATP. The luminescent signal is proportional to amount of ATP present.
Using the CellTiter-Glo luminescent cell viability assay, the amount of cellular ATP was measured in the lymphoblastoid cell line with complete culture medium following compound treatment for 24 hours. The assay was performed in opaque white Kalypsys 1536-well plates. In the screen, tetraoctylammonium bromide was used as positive control. Library compounds were measured for their ability to cause acute toxicity in the cell line, as reflected by a decrease in intracellular ATP levels, in a concentration-dependent manner. […] AC50 values were determined from concentration-response data modeled with the standard Hill equation.
qHTS protocol for CellTiter Glo lymphoblastoid cellular assay
[Step] [Parameter] [Value] [Description]
1. Reagent; 5 uL; 2500 lymphoblastoid cells/well
2. Time; 5 hr; 37 C incubation
4. Controls; 23 nL; Tetraoctylammonium bromide 6.4pM to 92 uM
5. Time; 24 hr; 37 C incubation
6. Reagent; 5 uL; CellTiter Glo reagent
7. Time; 30 min; Room Temperature
8. Detection; Luminescence; Viewlux plate reader
Keywords: cell viability, cytotoxicity, lymphoblastoid cell line, luminescence, NTPHTS, NTPHTS_NCGC, NIEHS, DSSTox, MLSMR, MLSCN, NIH Roadmap, qHTS, NCGC
Potency is read from the fitted curve at half-maximal effect.

**Q.** With FC(F)(F)c1ccc(Cl)cc1 as the molecule, how does the Potency read?
**A.** inactive

**Q.** With Clc1ccc(C(c2ccc(Cl)cc2)C(Cl)Cl)cc1 as the molecule, how does the Potency read?
**A.** inactive

**Q.** For [Cd+2].[Cl-].[Cl-], which Potency is on record?
**A.** 39.8 µM (active)

**Q.** With CC/C(=C(\c1ccccc1)c1ccc(OCCN(C)C)cc1)c1ccc(O)cc1 as the molecule, how does the Potency read?
**A.** 50.1 µM (active)

**Q.** With ClC1=C(Cl)C(Cl)(Cl)C(Cl)=C1Cl as the molecule, how does the Potency read?
**A.** 3.16 µM (active)

**Q.** For N#CC(Cl)Cl, which Potency is on record?
**A.** 12.6 µM (active)

**Q.** With O=C(CCl)c1ccccc1 as the molecule, how does the Potency read?
**A.** 12.6 µM (active)

**Q.** With c1ccc2cc3c(cc2c1)-c1cccc2cccc-3c12 as the molecule, how does the Potency read?
**A.** inactive

**Q.** Which Potency does the source give for CCCCCCCCn1sccc1=O here?
**A.** 7.94 µM (active)

**Q.** For Oc1c(Br)c(Br)c(Br)c(Br)c1Br, which Potency is on record?
**A.** inactive

**Q.** With N#CSCSC#N as the molecule, how does the Potency read?
**A.** 7.94 µM (active)

**Q.** Which Potency does the source give for CC(=O)[O-].CC(=O)[O-].O.O.[Cd+2] here?
**A.** 50.1 µM (active)

**Q.** For O=[N+]([O-])C(Br)Br, which Potency is on record?
**A.** 12.6 µM (active)

**Q.** Which Potency does the source give for CC(C)CC(C)Nc1ccc(Nc2ccccc2)cc1 (centres undefined) here?
**A.** 39.8 µM (active)

**Q.** For [CH3][Hg][Cl], which Potency is on record?
**A.** 5.01 µM (active)

**Q.** For COP(=O)(OC)O/C(=C\Cl)c1cc(Cl)c(Cl)cc1Cl, which Potency is on record?
**A.** inactive

**Q.** With Nc1ccccc1C(=O)OCCc1ccccc1 as the molecule, how does the Potency read?
**A.** inactive

**Q.** With O=[N+]([O-])c1cc(C(F)(F)F)cc([N+](=O)[O-])c1Cl as the molecule, how does the Potency read?
**A.** 39.8 µM (active)

**Q.** For O=C1C2(Cl)C3(Cl)C4(Cl)C(Cl)(Cl)C5(Cl)C3(Cl)C1(Cl)C5(Cl)C24Cl (centres undefined), which Potency is on record?
**A.** 50.1 µM (active)

**Q.** With c1cc(OCC2CO2)cc(OCC2CO2)c1 (centres undefined) as the molecule, how does the Potency read?
**A.** 39.8 µM (active)

**Q.** With OC(c1ccc(Cl)cc1)(c1ccc(Cl)cc1)C(Cl)(Cl)Cl as the molecule, how does the Potency read?
**A.** inactive

**Q.** For CN(C)c1ccc(N=O)cc1, which Potency is on record?
**A.** 1.26 µM (active)

**Q.** For O=C(O)C1C(C(=O)O)C2(Cl)C(Cl)=C(Cl)C1(Cl)C2(Cl)Cl (centres undefined), which Potency is on record?
**A.** inactive

**Q.** For C#CCO, which Potency is on record?
**A.** inactive

**Q.** With C=CC(=O)OCC(CO)(COC(=O)C=C)COC(=O)C=C as the molecule, how does the Potency read?
**A.** 5.01 µM (active)

**Q.** Which Potency does the source give for C(=NC1CCCCC1)=NC1CCCCC1 here?
**A.** 50.1 µM (active)

**Q.** For O=Nc1ccc(Nc2ccccc2)cc1, which Potency is on record?
**A.** 7.94 µM (active)

**Q.** With ClC1=C(Cl)C2(Cl)C3C(Cl)C(Cl)CC3C1(Cl)C2(Cl)Cl (centres undefined) as the molecule, how does the Potency read?
**A.** inactive

**Q.** With C[C@@H]1CC[C@@]2(OC1)O[C@H]1[C@@H](O)[C@H]3[C@@H]4CC[C@H]5C[C@@H](O[C@@H]6O[C@H](CO)[C@H](O[C@@H]7O[C@H](CO)[C@@H](O)[C@H](O[C@@H]8OC[C@@H](O)[C@H](O)[C@H]8O)[C@H]7O[C@@H]7O[C@H](CO)[C@@H](O)[C@H](O[C@@H]8O[C@H](CO)[C@@H](O)[C@H](O)[C@H]8O)[C@H]7O)[C@H](O)[C@H]6O)[C@H](O)C[C@]5(C)[C@H]4CC[C@]3(C)[C@H]1[C@@H]2C as the molecule, how does the Potency read?
**A.** 20 µM (active)
